Rows were chosen to be rich in hits. Some 1.9% of all compounds tested hit in one or more screens of this group.
CaV13 FRET inh: Disruptors of the CACNA1D IQ motif to Ca2+-dependent inactivation inhibitor domain association, primary screening, Förster resonance energy transfer in intact living …; 340,000 tested, 0.098% active; AID 743397; inhibition, % at 12.3 µM; HEK cells, CFP/YFP FRET ICDI-IQ, plate reader, 10 min; percent FRET-ratio fall versus neutral wells;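 active = mean replicate inhibition of at least 30% and at least 1% of replicates passing that level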;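 note: 0% = median of the neutral control wells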
ATG4B inhibitor: ATG4B (human) cysteine protease inhibition; ATG4B cleavage of LC3-PLA2, NBD-HPC fluorescence, 1 h; Q9Y4P1; AID 504462; inhibition, % at 8.33 µM; 340,000 tested, 0.51% active; in the data active = inhibition above about 40%
N-glyco inh: N-linked glycosylation inhibition | reporter increase, % at 12.5 µM | D54 ERlucT glycosylation luciferase reporter, 24 h; percent of 100 nM tunicamycin response | AID 588692 | 360,000 tested, 0.23% active;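 active = mean luciferase reporter signal, scaled so untreated is 0 and the glycosylation-blocking control 100, at or above a set limit in every replicate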;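 note: luciferase carries N-glycosylation sites so blocking glycosylation raises the light; 0% = median of neutral control wells and 100% = median of 100 nM tunicamycin wells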
DSG3 Ab inh: blocks pemphigus antibody binding to human desmoglein-3. binding (percent of control), % at 10 µM. 310,000 tested, 0.48% active. DSG3-coupled beads, scFv-anti-DSG3-GFP binding, flow cytometry; hits give low values. P32926;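 active = binding more than 3 SD below its plate's average and above zero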;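 note: hits lower antibody fragment binding to DSG3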
Target sequence (P32926 whole entry, looked up, the tested form may be a part): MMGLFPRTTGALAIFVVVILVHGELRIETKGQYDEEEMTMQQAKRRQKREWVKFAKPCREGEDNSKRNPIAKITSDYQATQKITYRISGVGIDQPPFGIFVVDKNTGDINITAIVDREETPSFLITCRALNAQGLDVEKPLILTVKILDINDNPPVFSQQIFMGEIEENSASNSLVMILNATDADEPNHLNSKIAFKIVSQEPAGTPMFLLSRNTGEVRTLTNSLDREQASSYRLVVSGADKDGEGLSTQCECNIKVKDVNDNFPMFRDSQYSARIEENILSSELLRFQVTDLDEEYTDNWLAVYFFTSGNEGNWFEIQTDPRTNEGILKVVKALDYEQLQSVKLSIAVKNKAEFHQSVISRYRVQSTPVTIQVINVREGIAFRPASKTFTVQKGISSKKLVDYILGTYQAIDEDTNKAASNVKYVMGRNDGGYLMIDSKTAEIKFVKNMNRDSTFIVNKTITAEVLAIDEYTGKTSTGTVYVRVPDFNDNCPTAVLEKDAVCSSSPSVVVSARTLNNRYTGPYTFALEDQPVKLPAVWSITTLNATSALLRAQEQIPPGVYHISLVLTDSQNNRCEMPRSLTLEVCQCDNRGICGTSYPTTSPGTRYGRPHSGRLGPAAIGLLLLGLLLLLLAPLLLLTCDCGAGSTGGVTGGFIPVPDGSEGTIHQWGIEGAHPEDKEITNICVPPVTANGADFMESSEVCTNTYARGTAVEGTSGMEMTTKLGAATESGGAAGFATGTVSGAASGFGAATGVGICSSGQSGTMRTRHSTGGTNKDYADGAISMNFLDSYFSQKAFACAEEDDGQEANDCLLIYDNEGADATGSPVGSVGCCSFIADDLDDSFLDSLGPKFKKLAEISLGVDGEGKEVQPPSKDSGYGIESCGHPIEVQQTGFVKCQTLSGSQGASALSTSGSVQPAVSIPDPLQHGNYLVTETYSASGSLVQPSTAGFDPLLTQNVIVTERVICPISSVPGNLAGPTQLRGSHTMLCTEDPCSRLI
NSD2 HMT inh: inhibitors of human histone methyltransferase NSD2 | O96028 | NSD2 peptide methylation, AlphaScreen, 120 min | inhibition, % at 12.5 µM | 310,000 tested, 0.54% active | AID 743445; in the data active = inhibition above about 50%
Vif inh: HIV Vif inhibition | HEK293T cells, Vif self-association by quenched fluorescence, imaging, 24 h | 340,000 tested, 0.35% active | inhibition, % at 7.49 µM; in the data active = inhibition above about 50%, passing the limit was not always enough
Active calls of the source: *; ? = inconclusive; / = not tested or not shown; + = active, no number; ! = a repeat was not active.

SMILES	CaV13 FRET inh	ATG4B inhibitor	N-glyco inh	DSG3 Ab inh	NSD2 HMT inh	Vif inh
COc1cc(/C=N/NC(=O)CCC(=O)NC2CCCCC2)ccc1C	-4	-4	0	95	0	51*
C#CCOCCOCCOCCNc1nc(N2CCN(C(=O)CCCCCCCCCCNC(=O)[C@@H](CCSC)n3cc(CCO)nn3)CC2)nc(N2CCN(C(=O)CCCCCCCCCCNC(=O)[C@H]([C@@H](C)CC)n3cc(CCCCCN)nn3)CC2)n1	/	45*	/	/	/	/
CCN1C/C(=C/c2ccc(OC)c(O)c2)C(=O)/C(=C/c2ccc(OC)c(O)c2)C1	-6	-9	24	104	6	0
CC1CCCN(S(=O)(=O)c2ccc(S(=O)(=O)N3CCC4(CC3)OCCO4)cc2)C1 (stereo not drawn)	-3	-6	0	68*	-2	5
Cc1oc(-c2ccccc2)cc1C(=O)Nc1cccc(C(=O)O)c1	-8	-2	-1	111	2	-2
CCCOC(=O)C[N+](C)(C)CCOC1CC2CCC1(C)C2(C)C (stereo not drawn)	-7	-2	2	105	3	63*
CCCCCN=C(N)N/N=C/c1c[nH]c2ccc(OC)cc12	-2	22	-20	110	/	81*
O=C(CCc1c[nH]c2ccccc12)Nc1ccc(S(=O)(=O)Nc2ncccn2)cc1	-3	-2	0	104	/	0
Cc1nc2sccn2c(=O)c1S(=O)(=O)NCCc1ccc(Cl)cc1	-7	5	-2	-7.6*	1	-6
COC(=O)C(C(=O)OC)c1ccc(NC(=O)c2cccc(Cl)c2)cc1	6	-1	0	85*	-3	11
COc1ccccc1NC(=O)c1ccccc1NC(=O)c1ccccn1	/	-4	-1	96	0	51*
Cc1cc(C)n(-c2nnc(C)n2/N=C/c2ccco2)n1	-6	-1	0	97	-2	10
S=c1[nH]c(-c2ccccc2)cn1/N=C/c1cccnc1	-4	-7	3	80*	0	-1
O=C1NN(c2cccc(Br)c2)C(=O)/C1=C/c1ccc(-c2cc([N+](=O)[O-])ccc2O)o1	/	18	0	82*	/	-4
CCN1/C(=C/c2sc(-c3ccccc3C)c[n+]2C)Sc2ccccc21	+	3	36*	95	3	-16
O=C(/C=C/c1cccc(F)c1)N1CCc2ccccc21	-6	17	-10	18*	-2	1
COc1ccc(OC)c(-c2nnc3n2N=C(c2ccc(OC)c(OC)c2)CS3)c1	-7	-13	?	97	/	/
O=C(Cc1cccs1)Nc1ccc(NC(=O)c2ccco2)cc1	-5	2	0	-21*	40	-3
FC(F)Sc1ccc(NC(=S)NC(c2ccccc2)c2ccccc2)cc1	-4	-3	-7	101	3	-5
CC1CCN(C(=O)C2CCN(S(=O)(=O)c3cccs3)CC2)CC1	-3	0	0	/	-4	-15
C/C=C/c1ccc(OCCNCc2ccccc2)c(OC)c1	-20	-2	-1	101	9	70*
O=C1/C(=C\c2ccc(O)c(O)c2)SC(=S)N1Cc1ccccc1	-8	34	0	227	31	0
CCCCNC(=O)NC1(C(F)(F)F)Oc2ccccc2O1	/	4	-4	98	-1	-3
CC1CCc2c(C(=O)OCC(=O)Nc3cccc(S(=O)(=O)N4CCCCCC4)c3)csc2C1 (stereo not drawn)	-15	-6	-4	107	-4	-14
O=C(N/N=C/C(Cl)=C\c1ccccc1)c1ccco1	8	-2	-2	88*	1	10
O=C(Nc1cccc(C(F)(F)F)c1)c1ccco1	-3	-1	0	106	2	0
CC(=O)C1=C(C)NC(SCc2ccc(C#N)cc2)=C(C#N)C1c1ccco1 (stereo not drawn)	-3	-10	-1	/	-1	0
Cc1cc(C(=O)NCC(=O)O)c(C)o1	-8	-10	1	101	0	115*
CC(C)NC(=O)N(C)C[C@H]1Oc2ccc(NC(=O)CCN3CCOCC3)cc2C(=O)N([C@H](C)CO)C[C@@H]1C	-3	/	2	92	/	6

Source: PubChem BioAssay (several laboratories)
